BRCA1 expr act = BRCA1 expression activation; hit rate 1.1% among 380,000; MCF7-BRCA1-FFLuc reporter, luminescence, 48 h; response scale: scaled: vehicle 0%, 10 µM genistein 100%; AID 624202; Potency, µM (highest dose often 46.1 µM), for inactives: at the highest dose activation, usual class: activators; also: nearly all actives have a fitted effect of over 80% in size
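Using MCF7 cells harboring a BRCA1 firefly luciferase reporter, plated 2 h before compound pinning, the screen measured luminescence after 48 h incubation. Responses were normalized to DMSO and 10 microM genistein, then fitted for concentration-effect.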
GLP1R cytotox = cytotoxicity counter-screen for GLP-1 receptor inverse agonists; HEK293 cAMP-luciferase reporter cells, luminescence, 24 h; Potency, µM (titrated, usually from 38.3 µM), without a hit: at the highest dose activity change, negative = inhibition, usual class: inhibitors; hit rate 0.13% among 410,000;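 also: loss of luciferase light is scored as toxicity; % is scaled to controls: 0 for no effect and ±100 for the full control effect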
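Quantitative HTS format, 1536 wells, 200 cells/uL seeded. Compounds: 23 nL, 24 h, 37 °C. Detection: luciferase reagent, luminescence at 12 min RT; decreased signal taken as cytotoxic.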
GLP1R ag = agonists of human GLP-1 receptor; P43220; hit rate 0.007% among 380,000; Potency, µM (series often up to 45.6 µM), for the others: at the highest dose activation, most hits filed as activators; AID 624172; HEK293 GLP-1R CRE-luciferase, luminescence, 4-6 h; cells express a hypersensitive GLP-1R form; also: % of control where 0% means no effect
Target sequence (P43220 whole entry, looked up): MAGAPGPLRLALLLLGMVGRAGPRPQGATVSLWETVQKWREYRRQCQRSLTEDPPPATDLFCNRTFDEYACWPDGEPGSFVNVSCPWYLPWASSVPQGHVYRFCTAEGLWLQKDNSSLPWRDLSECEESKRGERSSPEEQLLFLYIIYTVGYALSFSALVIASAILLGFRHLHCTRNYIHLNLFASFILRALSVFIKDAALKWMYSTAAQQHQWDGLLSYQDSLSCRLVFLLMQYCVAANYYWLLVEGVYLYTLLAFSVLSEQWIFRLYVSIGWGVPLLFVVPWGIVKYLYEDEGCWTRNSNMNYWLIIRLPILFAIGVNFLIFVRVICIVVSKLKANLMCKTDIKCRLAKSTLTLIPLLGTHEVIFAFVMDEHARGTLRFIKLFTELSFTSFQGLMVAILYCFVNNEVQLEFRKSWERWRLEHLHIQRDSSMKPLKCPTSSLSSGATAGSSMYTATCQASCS
GLP1R inv ag = acts as inverse agonist at human GLP-1 receptor; HEK293 GLP-1R CRE-luciferase, luminescence, 24 h; GLP-1R form is constitutively active; Potency, µM (titrated, usually from 38.3 µM), for inactives: at the top dose activity change, negative = inhibition, most hits filed as inhibitors; P43220; hit rate 1.6% among 410,000; AID 624417; also: % is scaled to controls: 0 for no effect and ±100 for the full control effect; nearly all actives have a fitted effect of over 55% in size
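Seeding at 200 cells/uL, 12 h culture, 24 hr compound treatment, then luciferase reagent and a luminescence read; cells are HEK293 stably expressing a constitutively active GLP-1R plus cAMP-responsive luciferase.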
* = called active by the depositor; i = inactive; ? = inconclusive; . = no result shown. This is a sample that favours compounds with a hit; in the whole collection about 2.6% have one here. Calls follow the shape of the dose curve; as a rule, active = well fitted curve in the direction sought with a large enough effect; inconclusive = small, poorly fitted or top-dose-only effect, or another doubt; inactive = no such curve, though single readings can be large; an effect the other way counts as inactive or inconclusive. Potency is read from the fitted curve at half-maximal effect.

SMILES	BRCA1 expr act	GLP1R cytotox	GLP1R ag	GLP1R inv ag
CC(C)=C1C2CCC1C1C(=O)N(NC(=O)COc3ccc(C(C)(C)C)cc3)C(=O)C21 (centres undefined)	-17%	5%	-5%	7.1µM*
NS(=O)(=O)c1cc2c(cc1Cl)N[C@H](Cc1ccccc1)NS2(=O)=O	.	.	6%	.
Cc1cc(NC(=O)CCN2CCC(C)CC2)ccc1Br	-24%	19%	12%	10µM*
COc1ccc(NC(=S)NC(=O)C2CCCCC2)cc1	7.9µM*	-16%	4%	18%
CN(C)c1ccc(Nc2ccc([N+](=O)[O-])cn2)cc1	3.2µM*	?	-1%	7%
O=C1c2cccc(OCC(=O)N3CCCc4ccccc43)c2CCN1Cc1cccnc1	-47%	21%	6%	-15%
CN(C)c1ccc(CN(Cc2ccco2)C(=O)COc2ccc(F)cc2)cc1	.	0%	.	?
CCOC(=O)c1nn(-c2ccccc2)c(-c2ccccc2)c1C(=O)c1ccccc1	-29%	-20%	-1%	2.8µM*
Cc1[nH]c2ccccc2c1C(=O)CN1C(=O)NC(C)(c2ccc(Cl)cc2Cl)C1=O (centres undefined)	-67%	?	17%	13µM*
CCCNC(=O)N(C)C[C@@H]1Oc2cc(Br)ccc2S(=O)(=O)N([C@@H](C)CO)C[C@H]1C	8%	18%	1%	11%
O=C(CSc1nc2c([nH]c3ccccc32)c(=O)n1-c1ccccc1)Nc1cccc(C(F)(F)F)c1	.	-30%	.	?
CC(C)(C)c1ccc(S(=O)(=O)Nc2ccc(C(O)(C(F)(F)F)C(F)(F)F)cc2)cc1	-46%	-21%	-4%	?
Cc1cc(C)n(C(C)CC(=O)Nc2ccc(Cl)cc2C)n1 (centres undefined)	.	5%	.	2%
CCCCN1CC(COCc2ccccc2)Oc2ccccc2S1(=O)=O (centres undefined)	1%	15%	8%	11µM*
COc1ccc(C2=CC(=O)C[C@H](c3ccc(Cl)cc3)C2)cc1	13%	11%	-1%	?
O=C1/C(=C/c2cccc([N+](=O)[O-])c2)CCc2ccccc21	-23%	-1%	-19%	-17%
CCC(C)Sc1c(C(C)C)cnc2c1c(=O)n(C)c(=O)n2C (centres undefined)	.	0%	.	-10%
COc1ccc(CNCC(O)COc2ccc3[nH]c(=O)ccc3c2)cc1OC (centres undefined)	.	.	-5%	.
CCCCNc1c(-c2cccc(SC(C)CC)c2)nc2ccc(Cl)cn12 (centres undefined)	-18%	1%	8%	10µM*
CN(C)c1ccc(N=Nc2cccc(F)c2)cc1	1.6µM*	?	5%	-2%
O=C(NC1=NCCS1)c1ccc(Cl)cc1	7.9µM*	-1%	-4%	14%
COc1ccccc1CNc1nc(Nc2ccc(C)cc2C)c2sccc2n1	-25%	-13%	0%	10µM*
O=C(CNC(=O)OCc1ccccc1)NC1CCCCCC1	-14%	6%	12%	3%
COc1cc(NC(=O)C2CCCCC2)c(OC)cc1NC(=O)CN1CCCCC1	-28%	?	16%	2.5µM*
CCn1cc(/C=C(\NC(=O)c2cc(OC)c(OC)c(OC)c2)C(=O)NCCCn2ccnc2)c2ccccc21	-3%	-19%	7%	-2%
SMILES	BRCA1 expr act	GLP1R cytotox	GLP1R ag	GLP1R inv ag
CCn1nc(NS(=O)(=O)c2ccc(F)cc2)c2cc3cccc(C)c3nc21	-9%	-4%	-6%	10µM*
Cc1cccc(Sc2c(C=O)c3ccccc3n2C)c1	-24%	-27%	0%	2.8µM*
CC(=O)Nc1ccc(OCC(=O)N2CCC(Cc3ccccc3)CC2)cc1	-16%	-1%	7%	13µM*
COc1ccc2[nH]c3c(N4CC(C)OC(C)C4)ncnc3c2c1 (centres undefined)	-41%	-28%	13%	16%
CC(C)c1ccc(NC(=O)C(c2ccc3c(c2)OCO3)N2CCCCC2)cc1 (centres undefined)	-17%	-17%	-3%	4µM*
CC(NC(=O)c1ccco1)C(=O)Nc1nccs1 (centres undefined)	-8%	11%	-7%	3%
CCC(CC)C(=O)N1N=C(c2ccc(NS(C)(=O)=O)cc2)CC1c1ccccc1 (centres undefined)	-33%	-10%	22%	?
COc1ccccc1-[n+]1c(C)cc(/C=C2\Sc3ccccc3N2C)cc1C	-39%	-11%	-6%	2.5µM*
N/C(=N\OC(=O)c1ccc(Cl)cc1)c1ccc(Cl)cc1	11µM*	-5%	1%	6%
CSc1ccccc1C(=O)N(C)Cc1ccccc1	-15%	3%	-1%	-24%
Cc1cccc(-n2c(SCc3ccc([N+](=O)[O-])cc3)nnc2-c2c[nH]c3ccccc23)c1	-53%	4%	5%	3.2µM*
Cc1ccc(-n2nc(C(C)(C)C)cc2NC(=O)Nc2ccc(OCCN3CCOCC3)c3ccccc23)cc1	.	.	7%	.
O=C(CSc1ccccc1)N(c1ccc(Br)cc1)c1nccs1	8%	-1%	13%	11µM*
O=C(O)c1ccc(N/N=C/c2cc3ccccc3nc2Cl)cc1	29%	25%	19%	58%
CCC(Oc1ccc(F)cc1)C(=O)Nc1cc(-c2ccc(C)cc2)no1 (centres undefined)	.	4%	.	?
COc1ccc(NC(=O)C[C@H]2C(=O)N(Cc3ccccc3)C[C@@H]2C)cc1	6%	-7%	3%	0%
CC1CCCCC1NC(=S)NC(=O)c1cccs1 (centres undefined)	3%	?	6%	8.9µM*
CSc1ccc(/C=C/C(=O)c2ccc(NC(=O)C(C)C)cc2)cc1	11%	?	-12%	10µM*
COc1ccccc1/C=N\Nc1ccccc1[N+](=O)[O-]	10µM*	12%	-1%	34%
O=C(NCC(c1ccc2c(c1)OCO2)N1CCOCC1)C(=O)Nc1ccc(Cl)cc1 (centres undefined)	.	18%	.	5%
Cc1ccc2c(c1)N(C(=O)C1CCN(S(=O)(=O)c3c(C)noc3/C=C/c3ccccc3F)CC1)CCO2	.	-1%	.	-2%
CCOC(=O)CC(=O)Nc1ccc(C(=O)OCC)cc1	38%	-2%	3%	29%
O/N=C/c1ccc(OCc2ccccc2)c(Br)c1	?	2%	22%	6%
Cc1onc(-c2ccccc2)c1C(=O)NC(C)c1ccccc1 (centres undefined)	-1%	5%	6%	-37%
CCn1c(NCc2cc(Br)ccc2NS(=O)(=O)c2ccc(C)cc2)nc2ccccc21	-87%	-30%	-32%	11µM*
SMILES	BRCA1 expr act	GLP1R cytotox	GLP1R ag	GLP1R inv ag
N=c1n(Cc2ccccc2)c2ccccc2n1CC(O)COc1ccc(Cl)cc1Cl (centres undefined)	-78%	?	-5%	?
CC(C)(C)NC(=O)C(c1cccc2ccccc12)n1c(=O)c(-c2cc3ccccc3[nH]2)nc2ccccc21 (centres undefined)	.	i	.	6.3µM*
CCc1ccc(N=c2c([N+](=O)[O-])nn(-c3ccc4c(c3)OCCO4)n2O)cc1	4µM*	-1%	7%	41%
Cc1cccc(C)c1OCCNC(=O)OCc1ccccc1	-11%	-8%	9%	11µM*
c1ccc(-c2nc3ccccn3c2NCc2ccc3c(c2)OCO3)cc1	6%	-2%	7%	?
CCCN(CCC)CCNC(=O)Cn1cnc2sc(C)c(S(=O)(=O)N3CCN(c4ccccc4OC)CC3)c2c1=O	.	3%	.	7%
CCCCN(CC)CCCNC(=O)c1cc2c(=O)n(CC)c3ccccc3c2s1	0%	38%	7%	2.8µM*
CN1C(=O)/C(=C2/C=Cc3ccccc3N2CCCS(=O)(=O)O)SC1=S	16%	8.9µM*	-5%	-2%
